Experimental data taken from PubChem BioAssay (NCATS).
“And” between values parts separate entries of the source, which are not always exact repeats. Identical values can stand only once. Records with an inconclusive call do not appear. A call without a number means that no potency is given here. The source made the active and inactive calls. Unless noted, calls come from the whole dose curve; as a rule, active = well fitted curve in the direction sought with a large enough effect; inconclusive = small, poorly fitted or top-dose-only effect, or another doubt; inactive = no such curve, though single readings can be large; an effect the other way counts as inactive or inconclusive.

Key:
[1] = qHTS Assay for Lipid Storage Modulators (AID 1519; calls by dose curve); settings: Drosophila S3 cells, BODIPY lipid droplet/cell ratio, laser cytometry, cells loaded with oleic acid
In short: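 Cells seeded at 5,000 per well were treated with compounds over a concentration series and loaded with oleic acid (400 uM, as added). Lipid droplet fluorescence (488 nm excitation, 500-530 nm channel) was read by laser-scanning cytometry and normalized to 20 uM Triacsin C.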

[2] = Validation of Assay for Modulators of Lamin A Splicing (AID 1459; active = well fitted curve in the direction sought with a large enough effect in the signal ratio; the % refers to the signal ratio;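 note: cells exposed to compound for two days before reading; ratio rise marks activators and ratio drop marks inhibitors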); settings: Lamin A splicing dual RFP/GFP fluorescence reporter; series mostly up to 9.22 µM
In short: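 HeLa S3 lamin A-EGFP/DsRed2 stable clone, 600 cells/well, Opti-MEM 2% FBS; compounds by pin tool; 48 hrs, 37 °C/5% CO2; Acumen 488 nm scan, objects 10-100 um; GFP/RFP intensity ratio.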

[3] = target: DNA repair nuclease/redox regulator APEX1 (Homo sapiens) (UniProt P27695); experiment: qHTS Validation Assay for Inhibitors of the Human Apurinic/apyrimidinic Endonuclease 1 (APE1) (AID 1705;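 note: TAMRA fluorescence gain over two minutes as APE1 cuts a quenched THF abasic duplex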); settings: purified APE1 endonuclease activity, fluorescence, titration; series mostly up to 57.1 µM
Chain of DNA repair nuclease/redox regulator APEX1 (Homo sapiens) (P27695 whole entry, looked up): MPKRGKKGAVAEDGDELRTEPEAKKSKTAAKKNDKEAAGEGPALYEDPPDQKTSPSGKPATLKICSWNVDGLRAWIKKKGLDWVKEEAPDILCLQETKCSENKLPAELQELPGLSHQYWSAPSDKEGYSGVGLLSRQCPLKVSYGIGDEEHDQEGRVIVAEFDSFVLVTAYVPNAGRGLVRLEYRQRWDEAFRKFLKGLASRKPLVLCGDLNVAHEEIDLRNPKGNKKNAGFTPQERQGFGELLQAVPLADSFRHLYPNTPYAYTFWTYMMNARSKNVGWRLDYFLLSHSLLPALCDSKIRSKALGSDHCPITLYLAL
In short: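 qHTS, 1536-well. APE1 + cpd 15 min RT → 50 nM TAMRA/BHQ-2 THF-abasic dsDNA substrate → kinetic fluorescence, 3 reads/60 s; delta(read3−read1) = reaction progress. No-enzyme buffer = negative control.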

[4] = Counterscreen for APE1 Inhibitors: Fluorescent Dye Displacement Validation Assay (AID 1707); settings: fluorescent dye displacement from DNA; series mostly up to 57.1 µM
In short: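 Signal: ThO fluorescence (ex 480 nm/em 540 nm) on binding 50 nM dsDNA; displacement by test compound reduces it. Conditions: 250 nM dye, 50 mM Tris-HCl pH7.5, 2 mM MgCl2, 50mM NaCl, 0.01% Tween-20.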

[5] = target: Endonuclease 4 (Escherichia coli (strain K12)) (UniProt P0A6C1); experiment: Counterscreen for APE1 Inhibitors: qHTS Validation Assay for Inhibitors of Endonuclease IV (AID 1708); settings: E. coli endonuclease IV, DNA cleavage fluorescence; series mostly up to 57.1 µM
In short: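 The reaction buffer contained 50 mM Tris-HCl pH 7.5, 50 mM NaCl, 2 mM MgCl2, 1 mM DTT and 0.01% Tween-20. Incision of a 50 nM fluorophore/quencher THF substrate by 2 nM enzyme was measured kinetically.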

[6] = qHTS for differential inhibitors of proliferation of Plasmodium falciparum line 7G8 (AID 1815); settings: Plasmodium falciparum 7G8 proliferation inhibition; series mostly up to 28.7 µM;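 note: parasite growth measured after three days of incubation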
[7] = qHTS for differential inhibitors of proliferation of Plasmodium falciparum line GB4 (AID 1816); settings: Potency: Plasmodium falciparum GB4 proliferation inhibition; series mostly up to 28.7 µM;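 note: parasite growth measured after 72 h incubation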
[8] = qHTS for differential inhibitors of proliferation of Plasmodium falciparum line 3D7 (AID 1876);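 note: parasite growth measured after three days of culture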; settings: P. falciparum 3D7 proliferation inhibition; series mostly up to 28.7 µM
[9] = qHTS for differential inhibitors of proliferation of Plasmodium falciparum line D10 (AID 1877); settings: series mostly up to 28.7 µM;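 note: parasites grown with compound for 72 h before DNA staining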
[10] = Cell Viability - LYMP2-010 (AID 981); settings: LYMP2-010 lymphoblastoid cell viability, qHTS; series mostly up to 92.2 µM;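 note: cells exposed to compound for 24 hours at 37 °C; nearly all actives have a fitted effect of over 55% in size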
In short: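 This 24 hr viability screen uses LYMP2-010 lymphoblastoid cells, quantifies ATP via luciferase luminescence, and derives AC50 from Hill fits of qHTS concentration-response data.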

[11] = Cell Viability - LYMP2-012 (AID 982); settings: LYMP2-012 lymphoblastoid cell viability qHTS; series mostly up to 92.2 µM;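 note: cellular ATP by luciferase luminescence where a drop means cytotoxicity; cells exposed to compound for one day before reading; nearly all actives have a fitted effect of over 55% in size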
[12] = Cell Viability - LYMP2-014 (AID 983); settings: LYMP2-014 lymphoblastoid cells, viability qHTS; series mostly up to 92.2 µM;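 note: cells exposed to compound for 24 h at 37 °C; nearly all actives have a fitted effect of over 50% in size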
In short: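 Quantitative HTS in lymphoblastoid cells: 24 hr compound exposure, then CellTiter-Glo ATP luminescence. Positive control was tetraoctylammonium bromide, 6.4pM to 92 uM.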

[13] = Cell Viability - LYMP2-018 (AID 985); settings: LYMP2-018 lymphoblastoid cells, viability (qHTS); series mostly up to 92.2 µM; note: nearly all actives have a fitted effect of over 50% in size
In short: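 In this qHTS viability assay, cells are treated for 24 hr and cellular ATP is quantified by luciferase-based luminescence, with tetraoctylammonium bromide as positive control.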

[14] = Cell Viability - LYMP2-020 (AID 986); settings: series mostly up to 92.2 µM;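 note: cells exposed to compound for 24 h at 37 °C; nearly all actives have a fitted effect of over 55% in size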
In short: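 Cells at 2500 per well receive a 24 hr compound exposure at 37 C. Viability is measured as ATP-dependent luciferase luminescence, with AC50 modeled from qHTS concentration-response curves.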

[15] = Cell Viability - LYMP2-022 (AID 987); settings: LYMP2-022 lymphoblastoid cell viability; series mostly up to 92.2 µM; note: nearly all actives have a fitted effect of over 55% in size
In short: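 In this qHTS cytotoxicity screen, compound titrations were incubated 24 hr at 37 C with human lymphoblastoid cells in complete medium. Luciferase-based ATP luminescence provided the viability signal.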

[16] = Cell Viability - LYMP2-024 (AID 988); settings: LYMP2-024 lymphoblastoid cell viability; series mostly up to 92.2 µM; note: nearly all actives have a fitted effect of over 60% in size
In short: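 Cells at 2500 per well received compound for 24 hr after a 5 hr settling period. Viability was scored by CellTiter-Glo luminescence, with AC50 from Hill fits.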

[17] = Cell Viability - LYMP2-026 (AID 989); settings: LYMP2-026 lymphoblastoid cell viability, qHTS; series mostly up to 92.2 µM;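 note: cells exposed to compound for 24 h at 37 °C; nearly all actives have a fitted effect of over 50% in size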
In short: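 Acute toxicity screen in complete culture medium, with 24 hr compound exposure at 37 C. Viability read as cellular ATP via luciferase reaction, with tetraoctylammonium bromide (6.4pM to 92 uM) as positive control.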

[18] = Cell Viability - LYMP1-002 - Assay at 40 hr (AID 994); settings: LYMP1-002 lymphoblastoid cell viability; series mostly up to 92.2 µM; note: nearly all actives have a fitted effect of over 60% in size
In short: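 Concentration-dependent ATP loss after 40 hr treatment at 37 C defined toxicity; AC50 values were obtained by fitting the standard Hill equation.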

[19] = measured here: cell count channel max response
[20] = measured here: lipid channel max response

With `Nc1[nH]c(=O)ncc1F` the activity change, negative = inhibition ([1]; at 25.7 µM (top of the series)) was 0.855% (inactive), the max response [1, 19] was 2.68% and the max response [1, 20] was 3.39%.

In the case of `O=C(O)C1CCCN(CCC=C(c2ccccc2)c2ccccc2)C1` (configuration not stated), the outcome [2] is reported as “inactive”, the outcome [3] is reported as “inactive” and the outcome [4] is reported as “inactive”. For the same compound, the outcome [5] was “inactive”, the Potency [6] was “inactive” and the Potency [7] was “inactive”. For the same compound, the Potency [8] was “inactive” and the Potency [9] was “inactive”.

With `CN(C)CCc1c[nH]c2ccc(CS(=O)(=O)N3CCCC3)cc12` the activity change, negative = inhibition ([1]; at 57.5 µM (top of the series)) was 5.82% (inactive), the max response [1, 19] was 19.2% and the max response [1, 20] was 27.5%.

In the case of `CC(=O)CC(c1ccccc1)c1c(O)c2ccccc2oc1=O` (configuration not stated), the activity change, negative = inhibition ([1]; at 57.5 µM (top of the series)) is reported as 15.6% (inactive), the max response [1, 19] is reported as 10.6% and the max response [1, 20] is reported as 30.9%.

In the case of `CC(C)NCC(O)c1ccc(NS(C)(=O)=O)cc1` (configuration not stated), the outcome [2] is reported as “inactive”, the outcome [3] is reported as “inactive” and the outcome [4] is reported as “inactive”. For the same compound, the outcome [5] was “inactive”, the Potency [6] was “inactive” and the Potency [7] was “inactive”. For the same compound, the Potency [8] was “inactive” and the Potency [9] was “inactive”.

For `COC(=O)Nc1nc2ccc(C(=O)c3ccccc3)cc2[nH]1`, the activity change, negative = inhibition ([1]; at 25.7 µM (top of the series)) was -15.3% (inactive), the max response [1, 19] was -1.6% and the max response [1, 20] was -17.4%.

For `C1CCC(C(CC2CCCCN2)C2CCCCC2)CC1` (configuration not stated), the activity change, negative = inhibition ([1]; at 57.5 µM (top of the series)) was -9.69% (inactive), the max response [1, 19] was -15.8% and the max response [1, 20] was -21.2%.

In the case of `OC(Cn1cncn1)(Cn1cncn1)c1ccc(F)cc1F`, the activity change, negative = inhibition ([1]; at 57.5 µM (top of the series)) is reported as 11.9% (inactive), the max response [1, 19] is reported as 12.6% and the max response [1, 20] is reported as 26.4%.

In the case of `COc1cnc(NS(=O)(=O)c2ccc(N)cc2)nc1`, the activity change, negative = inhibition ([1]; at 25.7 µM (top of the series)) is reported as -0.0044% (inactive), the activity change, negative = inhibition ([1]; at 57.5 µM (top of the series)) is reported as 4.6% (inactive) and the max response [1, 19] is reported as -12.6% and 15.3%. The max response [1, 20] was -11.3% and 19.8%.

In the case of `C[C@]12C=CC(=O)C=C1CC[C@@H]1[C@@H]2C(=O)C[C@@]2(C)[C@H]1CC[C@]2(O)C(=O)CO`, the Potency [10] is reported as “inactive”, the Potency [11] is reported as “inactive” and the Potency [12] is reported as “inactive”. For the same compound, the Potency [13] was “inactive”, the Potency [14] was “inactive” and the Potency [15] was “inactive”. For the same compound, the Potency [16] was “inactive”, the Potency [17] was “inactive” and the Potency [18] was “inactive”.

In the case of `CCn1cc(C(=O)O)c(=O)c2cc(F)c(N3CCNCC3)nc21`, the activity change, negative = inhibition ([1]; at 25.7 µM (top of the series)) is reported as 0.491% (inactive), the activity change, negative = inhibition ([1]; at 57.5 µM (top of the series)) is reported as 8.65% (inactive) and the max response [1, 19] is reported as 9.91% and 14.4%. The max response [1, 20] was 12.7% and 27.2%.

In the case of `NC(N)=NC(N)=NCCc1ccccc1`, the Potency [10] is reported as “inactive”, the Potency [11] is reported as “inactive” and the Potency [12] is reported as “inactive”. For the same compound, the Potency [13] was “inactive”, the Potency [15] was “inactive” and the Potency [16] was “inactive”. For the same compound, the Potency [17] was “inactive”, the Potency [18] was “inactive” and the activity change, negative = inhibition ([1]; at 25.7 µM (top of the series)) was -0.801% (inactive). For the same compound, the max response [1, 19] was 4.96% and the max response [1, 20] was 5.89%.

For `NNC(=O)c1ccncc1`, the Potency [10] was “inactive”, the Potency [11] was “inactive” and the Potency [12] was “inactive”. The Potency [13] was “inactive”, the Potency [14] was “inactive” and the Potency [15] was “inactive”. The Potency [16] was “inactive”, the Potency [17] was “inactive” and the Potency [18] was “inactive”. For the same compound, the activity change, negative = inhibition ([1]; at 25.7 µM (top of the series)) was -0.316% (inactive), the max response [1, 19] was -8.98% and the max response [1, 20] was -8.54%.

For `O=C(O)c1cc(=O)[nH]c(=O)[nH]1`, the Potency [10] was “inactive”, the Potency [11] was “inactive” and the Potency [12] was “inactive”. For the same compound, the Potency [13] was “inactive”, the Potency [14] was “inactive” and the Potency [15] was “inactive”. The Potency [16] was “inactive”, the Potency [17] was “inactive” and the Potency [18] was “inactive”.

In the case of `CC[C@H](C)C(=O)O[C@H]1C[C@@H](C)C=C2C=C[C@H](C)[C@H](CC[C@@H]3C[C@@H](O)CC(=O)O3)[C@H]21`, the Potency [11] is reported as “inactive”, the Potency [12] is reported as “inactive” and the Potency [13] is reported as “inactive”. The Potency [15] was “inactive”, the Potency [16] was “inactive” and the Potency [17] was “inactive”.
